Measurements published in PubChem BioAssay (NCATS).
Inconclusive results are not listed. Where a call stands in place of a potency, no number is given. The source made the active and inactive calls. The call rests on the fitted dose curve; in most records, active means well fitted activation curve with a large enough effect; inconclusive means small, poorly fitted or top-dose-only effect; inactive means no such curve, though single readings can be large or run the other way. Residues, ends and D or L forms follow the SMILES beside them. *: point of attachment. Cbz = O=C(OCc1ccccc1)*

target: Arylsulfatase A (Homo sapiens) (UniProt P15289); assay: qHTS screen for enhancers of Arylsulfatase A (ASA1): LOPAC Validation Assay (AID 720538); details: ASA enzyme activity, LOPAC qHTS enhancer assay; series mostly up to 57.5 µM
Sequence (P15289 whole entry, looked up): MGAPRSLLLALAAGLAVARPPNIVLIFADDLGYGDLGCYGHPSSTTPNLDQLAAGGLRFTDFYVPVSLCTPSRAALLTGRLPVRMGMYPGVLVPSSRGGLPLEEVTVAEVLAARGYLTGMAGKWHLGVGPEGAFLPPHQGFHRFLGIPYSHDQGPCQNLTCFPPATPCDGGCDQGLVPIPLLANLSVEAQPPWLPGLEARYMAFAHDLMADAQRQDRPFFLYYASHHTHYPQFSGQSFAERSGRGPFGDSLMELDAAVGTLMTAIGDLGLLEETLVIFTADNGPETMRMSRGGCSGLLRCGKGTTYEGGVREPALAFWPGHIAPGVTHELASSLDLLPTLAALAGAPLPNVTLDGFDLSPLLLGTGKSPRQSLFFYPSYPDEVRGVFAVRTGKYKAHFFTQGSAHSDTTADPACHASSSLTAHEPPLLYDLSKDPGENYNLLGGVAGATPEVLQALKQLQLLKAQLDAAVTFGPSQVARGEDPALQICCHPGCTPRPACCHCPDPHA
Source text: Lysosomal storage diseases (LSDs) are caused by genetic mutations in genes encoding proteins important for normal lysosomal function. In affected patients, symptoms are usually not manifested unless the mutations result in more than 90% reduction of enzymatic activity of a specific lysosomal enzyme. […] Small molecules could function as enzyme enhancement agents by binding to and stabilizing mutant misfolded proteins in the endoplasmic reticulum (ER), allowing them to evade the ER associated degradation (ERAD), and eventually reach the lysosome. Moreover, small molecules is hypothesized to be able to enhance the residual activity of deficient lysosomal enzyme by either interacting directly with the mutant enzyme or indirectly by acting in different cellular pathways; resulting to increased levels of the mutant and partially functional protein in the lysosomal compartment.
A cell based assay in 1536 well plate format was developed to evaluate activity of the lysosomal sulfatase ASA1 enzyme. ASA1 is deficient in metachromatic leukodystrophy (MLD), an LSD characterized by progressive neurodegeneration for which specific treatment is not available. Compounds that are active may therefore have some therapeutic application for this disease. This assay was used to validate the ASA1 qHTS using the Sigma LOPAC library. In this assay increase in signal = enhanced ASA1 activity. Activation is the desired outcome for this assay.
NIH Chemical Genomics Center [NCGC]
NIH Molecular Libraries Probe Centers Network [MLPCN]
Assay Submitter (PI): Gustavo Maegawa, Johns Hopkins University School of Medicine
[2] Gieselmann V, et al. Acta Paediatr Suppl. 2008; 97: 15-21
Four microliter (~8,000 cells/well) of SV40-transformed skin fibroblasts from an MLD patient (ASA-I179S) were seeded into a 1,536 solid white plate. Cells were left to adhere for 6 hrs, followed by addition of 23 nL of compounds. Cells were incubated with compounds for 48h at 37 degree C and 5% CO2. Four microliter of 1 mM pNCS substrate/lysis buffer (0.5mM pNCS final concentration) was added and incubated for 14h at room temperature. To stop the reaction, […] of 5 N of NaOH (1N NaOH final concentration) was then added and fluorescence was measured using the ViewLux plate reader (Ex=525 nm; Em=598 nm).
Potency means the concentration at half of the fitted maximal effect.

Structure (SMILES) | Potency
O=C(O)/C=C/c1cnc[nH]1 | inactive
CN1CCC2(CCN3CCc4c(oc5ccccc45)C3C2)N(C)C1=O (stereo not given) | inactive
NOCC(=O)O | inactive
C=CCNc1ncnc2ccc(Br)cc12 | inactive
N[C@H](C(=O)O)[C@H](Cc1ccccc1)C(=O)O | inactive
CCCc1c(-c2ccc(O)cc2)nn(-c2ccc(O)cc2)c1-c1ccc(O)cc1 | inactive
N[C@@H](CS(=O)O)C(=O)O | inactive
Nc1ccc(CCNc2ncnc3c2ncn3C2OC(CO)C(O)C2O)cc1 (stereo not given) | inactive
CO/N=C(\C(=O)N[C@@H]1C(=O)N2C(C(=O)O)=C(CSc3nc(=O)c(O)nn3C)CSC12)c1csc(N)n1 (stereo not given in full) | inactive
COc1cc(CNC(=O)CCCCCCC(C)C)ccc1O | inactive
NC/C=C\C(=O)O | inactive
N[C@H](C(=O)O)c1cc(O)cc(O)c1 | inactive
Oc1ccc(/C=C/c2ccc(/C=C/c3ccc(O)cc3)c(Br)c2)cc1 | inactive
N=C(N)c1ccc(N)cc1 | inactive
CC(C)NCC(O)COc1ccc(CC(N)=O)cc1 (stereo not given) | inactive
N[C@H](C(=O)O)[C@H]1C[C@@H]1C(=O)O | inactive
CN1Cc2sccc2C(c2ccc(O)c(O)c2)C1 (stereo not given) | inactive
Cc1cccc(C)c1OCC(N)C(C)C (stereo not given) | inactive
CC(=O)NNC(=O)N1Cc2ccccc2Oc2ccc(Cl)cc21 | inactive
Cc1ccc2c(c1)C(N1CCN(C)CC1)=Nc1cccnc1N2 | inactive

Structure (SMILES) | Potency
CCC1(O)CC2CN(CCc3c([nH]c4ccccc34)[C@@](C(=O)OC)(c3cc4c(cc3OC)N(C=O)C3[C@]45CCN4CC=C[C@@](CC)([C@@H](OC(C)=O)[C@]3(O)C(=O)OC)[C@H]45)C2)C1 (stereo not given in full) | inactive
CCCn1c(=O)c2[nH]c(C3CCCC3)nc2n(CCC)c1=O | inactive
CC1CCN=C(N)S1 (stereo not given) | inactive
c1ccc2c(c1)CCC[C@H]2Nc1nc2ccccc2[nH]1 | inactive
CC(=O)NCCc1c[nH]c2ccc(O)cc12 | inactive
O=C(N[C@@H](Cc1ccccc1)C(=O)CCl)OCc1ccccc1 | inactive
C=CCn1c(=O)c2c(nc(-c3ccc(S(=O)(=O)O)cc3)n2C)n(C)c1=O | inactive
C[N+](C)(C)CC=O | inactive
CC(=O)O[C@H]1Cc2ccccc2N(C(N)=O)c2ccccc21 | inactive
Nc1ncnc2c1ncn2C1CCCO1 (stereo not given) | 2690 nM (active)
c1ccc(C(NCc2cccnc2)(c2ccccc2)c2ccccc2)cc1 | inactive
CN(C)S(=O)(=O)c1ccc2c(c1)/C(=C/c1cc3c([nH]1)CCCC3)C(=O)N2 | inactive
COc1cc(N)c(Cl)cc1C(=O)OCCN1CCCCC1 | inactive
CC(C)[C@H](NC(=O)OCc1ccccc1)C(=O)N[C@H](C=O)Cc1ccccc1 (Cbz-Val-Phe-aldehyde) | inactive
S=C(S)N1CCCC1 | inactive
CCN(CC)CCCCCCCCOC(=O)c1cc(OC)c(OC)c(OC)c1 | inactive
C[C@H](O)C(=O)C1=Nc2c(nc(N)[nH]c2=O)NC1 | inactive
O=c1onc2cnc3ccccc3n12 | inactive
O=C(O)c1ccccc1Nc1ccccc1 | inactive
COc1ccccc1N1CCN(CCN(C(=O)c2ccc(F)cc2)c2ccccn2)CC1 | inactive
